Measurements taken from PubChem BioAssay (Tox21).
“And” between values parts separate entries of the source, which are not always exact repeats. Equal entries are not always repeated. Inconclusive results are not listed. Values without a mark were called inactive. The source made the active and inactive calls. Calls come from the whole dose curve; as a rule, active = well fitted cell-killing curve with a large enough effect in the repeat runs; inconclusive = weak or mixed curves, or effect the other way; inactive = no such curve, though single readings can be large or run the other way.

experiment: qHTS assay to identify small molecule antagonists of the thyroid receptor (TR) signaling pathway - cell viability counter screen (AID 743064); settings: GH3.TRE-Luc viability, CellTiter-Fluor, 24 h; series mostly up to 70.3 µM; activity change, negative = cytotoxic: at the top concentration; note: nearly all actives have a fitted effect of over 50% in size
Excerpt: National Center for Advancing Translational Sciences [NCATS]
NIH Chemical Genomics Center [NCGC]
U.S. Environmental Protection Agency [EPA]
National Institutes of Environmental Health Sciences [NIEHS]
National Toxicology Program [NTP]
U.S. Food and Drug Administration [FDA]
Thyroid receptor (TR), a nuclear hormone receptor, plays an important role in development, proliferation, differentiation, metabolism, brain function, and cardiovascular system. […] To profile the Tox21 10K compound library in TR signaling, a cell-based GH3-TRE-Luc assay (GH3.TRE-Luc cell line, developed by the laboratory of Dr. Albertinka J. Murk, Wageningen University) was used to measure the inhibition of TR. GH3 (rat pituitary tumor) cells stably expressing a TR activity sensor consisting of two TR response elements and a luciferase reporter gene. The cytotoxicity of the Tox21 compound library against the GH3.TRE-Luc cell line was tested in parallel by measuring the cell viability using CellTiter-Fluor assay (Promega, Madison, WI) in the same wells.
Tox21 Assay Protocol Summary:
GH3.TRE-Luc cells were dispensed at 1500 cells/4 uL/well into 1536-well white solid bottom plates using a Multidrop Combi dispenser (Thermo Fisher Scientific Inc., Waltham, MA). After the assay plates were incubated at 37 C for 4 hours, 23 nL of library compound or DMSO controls was transferred to the assay plates by a pintool station (Kalypsys, San Diego, CA), followed by addition of 1 ul of T3 (1 nM, final concentration in the wells) to stimulate TR transactivation. The assay plates were incubated at 37 C for 23.5 h, and then 1 uL of CellTiter-Fluor reagent (Promega, Madision, WI) of measuring cytotoxicity was added to each well using a Bioraptr Flying Reagent Dispenser (FRD) workstation (Beckman Coulter, Indianapolis, IN, USA). The plates were incubated at 37C and 5% CO2 for additional 30 min, and fluorescence intensity was measured by a ViewLux plate reader (PerkinElmer, Shelton, CT).
% is set by controls: 0 for no effect and ±100 for the full control effect; potency is the fitted concentration of half-maximal effect.

Compound	activity change, negative = cytotoxic	Potency
C=CC(O)CCCCC (stereo not given)	6.41%	–
CCC(CC)C(=O)O	30%	–
COC(=O)/C=C/C(C)=C\C=C\C(C)=C\C=C\C=C(C)\C=C\C=C(C)\C=C\C(=O)O	-18.6%	–
CC1(C)C(=O)NC(=O)N1CO	2.75%	–
COC(=O)C(C)(C)C	5.33% [at 95 µM]	–
CCCCCCC/C=C/C=O	8.83%	–
c1ccc(CN(Cc2ccccc2)Cc2ccccc2)cc1	23.3%	–
CC(C(=O)O)c1ccc2c(c1)Cc1cccnc1O2 (stereo not given)	-13.1%	–
Nc1nc(Cl)nc2c1ncn2[C@H]1C[C@H](O)[C@@H](CO)O1	–	422 nM (active) and 136 nM (active)
CCC[Si](OC)(OC)OC	-15.8%	–
O=C(NC1CCN(CCc2c[nH]c3ccccc23)CC1)c1ccccc1	–	26.6 µM (active)
N#Cc1ccc(CC(=O)c2cccc(C(F)(F)F)c2)cc1	7.91%	–
COc1cc(CNC(=O)CCCC/C=C/C(C)C)ccc1O	–	inactive
CC(C)(C)N	6.55%	–
O=C1CCCN1CCO	14.9%	–
CCn1nc(Cc2ccccc2)cc1C1CCN(C[C@H]2C[C@H](N(C)[C@@H](C(=O)O)C(C)C)C[C@@H]2c2cccc(F)c2)CC1	–	27.3 µM (active)
O=C(O)c1ccc2c(c1)nc(C(=O)NC1CCN(C3CC3)CC1)n2Cc1cc(-c2ccc(Cl)s2)on1	0.768% [at 32.5 µM]	–
O=Cc1ccc([N+](=O)[O-])cc1	-6.56% [at 95 µM]	–
CCOc1cc(OCC)c(C(C)=O)cc1OCC	–	19 µM (active)
CC(CN=Cc1ccccc1O)N=Cc1ccccc1O (stereo not given)	1.66%	–

Compound	activity change, negative = cytotoxic	Potency
CC(C)=CCC[C@H](C)CCO	0.943%	–
CCC(=O)O[C@@H]1C[C@H]2CC[C@]1(C)C2(C)C	4.37%	–
C1CCN(CN2CCCCC2)CC1	3.63%	–
COC=O	17.8% [at 8.44 µM]	–
CC/C=C\CCO	18.7%	–
O=C(OC1C[C@H]2CC[C@@H](C1)[N+]21CCCC1)C(O)(c1ccccc1)c1ccccc1 (stereo not given in full)	8.21%	–
CC(=O)OCC(=O)[C@@]1(O)CC[C@H]2[C@@H]3CCC4=CC(=O)C=C[C@]4(C)[C@@]3(F)[C@@H](O)C[C@@]21C	1.52% [at 32.5 µM]	–
CCCCCCCCCCCCN1CCOCC1	0.106%	–
c1ccc(-c2ccc(-c3ccccc3)cc2)cc1	6.79% [at 32.5 µM]	–
CCCCOc1ccc(N)cc1	-10.5%	–
Cc1ccccc1CCO	2.19%	–
CCc1ccc2c(c1)C(=O)c1ccccc1C2=O	-0.26%	–
CC(=O)CC/C=C(\C)CC/C=C(\C)CC/C=C(\C)CCC=C(C)C	7.42%	–
Clc1cccc(C(c2ccc3nc[nH]c3c2)n2ccnc2)c1 (stereo not given)	2.26%	–
O=C(OCCOCCOCCOC(=O)c1ccccc1)c1ccccc1	2.44%	–
CCCC1CCCC(=O)O1 (stereo not given)	-18.3%	–
OCC(O)c1ccccc1 (stereo not given)	6.91%	–
CCCN(C1CCN(C(=O)C2CCNCC2)CC1)[C@@H]1CCc2ccc(OC)cc2C1	–	68.6 µM (active)
CCCCCCCCCCCCSC#N	-4.37%	–
CO[C@@H]1COCC[C@@H]1N[C@@H]1CC[C@@](C(=O)N2CCc3ncc(C(F)(F)F)cc3C2)(C(C)C)C1	2.75%	–
